Source: PubChem
mTORC1 inh – Acumen qHTS Assay for Inhibitors of the mTORC1 Signaling Pathway in MEF (Tsc2-/-, p53-/-) Cells: Sytravon. Potency, µM (highest dose often 38.3 µM), for the others: at the top dose activity change, negative = inhibition, most hits filed as inhibitors. actives 0.78% (n = 44,000). Tsc2-/- p53-/- MEF, phospho-rpS6 immunofluorescence/PI, 24 h. AID 493208, 2011;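 note: potency is the fitted concentration of half-maximal effect; plate controls were DMSO for no effect and rapamycin for full effect; nearly all actives have a fitted effect of over 50% in size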
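Plate MEFs (Tsc2-/-, p53-/-, empty vector) in DMEM/10% FBS; after 24 h add compound, incubate 24 h at 37 degree Celsius; fix in PFA/TX-100, block, stain phospho-rpS6 and 10 uM PI; scan at 488 nm; report % positive cells.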
p53null 32C kill – qHTS Screen for Compounds that Selectively Target Cancer Cells with p53 Mutations: Cytotoxicity of p53 Null Cells at the Permissive Temperature | H1299-neo p53 null cells, ATP luminescence, 24 h, 32C | Potency, µM (doses to about 46.1 µM), without a hit: at the highest dose activity change, negative = cytotoxicity, hits mostly cytotoxic | actives 0.62% (n = 55,000);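 note: potency is the fitted concentration of half-maximal effect; 0% = DMSO only and -100% = full killing by 100 µM tamoxifen; nearly all actives have a fitted effect of over 55% in size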
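Cells lacking p53 (H1299-neo) are plated at 600 per well and allowed to settle overnight at 37C. Test compounds (up to 46 uM) are added and held 24 hours at 32C, then ATP is quantified by luminescence.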
SKOV3 invasion – Primary qHTS assay for Inhibitors of ovarian cancer metastasis using an organotypic tumor microenvironment (TME) model; Potency, µM (titrated, usually from 45.8 µM), inactives show top-dose activity change, negative = inhibition, actives largely listed as inhibitors; SKOV3ip1-GFP adhesion/invasion on 3D omental model, fluorescence; AID 1963576, 2024; actives 0.1% (n = 46,000);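 note: potency is the fitted concentration of half-maximal effect; plate controls were DMSO wells for no effect and tomatine positive control wells for full effect; nearly all actives have a fitted effect of over 65% in size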
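Adhesion/invasion was scored as fixed GFP-labeled SKOV3ip1 cell counts (488/509 nm), normalized to DMSO and tomatine controls. Cancer cells in serum-free medium, with four compound doses (0.36-46 umol/L), sat 2 hr at RT then 16 hr at 37 C on a 48 hr fibroblast/mesothelial/ECM culture.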
PMP22 txn prim – Cell-based coincidence reporter assay to measure PMP22 gene transcription in S16 Pmp22-F2sN cells - Primary screen. Potency, µM (doses to about 57.5 µM), without a hit: top-dose activity change, negative = inhibition, usual class: inhibitors. AID 1508649, 2021. S16 Pmp22-F2sN Schwann cells, FLuc/NLuc coincidence luminescence, 24 h. actives 2% (n = 43,000); active = clear falling dose curves in both reporters; inconclusive = both reporters move, but less clearly or upward; inactive = either reporter flat; the % is the NLuc reporter signal; note: potency is the fitted concentration of half-maximal effect; % is set by controls: 0 for no effect and ±100 for the full control effect
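qHTS, 1536-well. Cells seeded, compounds added by pin tool, 24 h 37C. Nano-Glo reagent 1 (lysis/FLuc), 10 min RT, read; Stop&Glo, 10 min RT, read NLuc.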
S16 F2sN tox – Cell viability qHTS assay in S16 Pmp22-F2sN cells | S16 Pmp22-F2sN Schwann cells (luciferase reporters placed in the Pmp22 gene) viability, CellTiter-Glo, 24 h | Potency, µM (series often up to 57.5 µM), without a hit: at the highest dose activity change, negative = cytotoxicity, hits mostly cytotoxic | actives 0.48% (n = 43,000); note: potency is the fitted concentration of half-maximal effect; % is set by controls: 0 for no effect and ±100 for the full control effect; nearly all actives have a fitted effect of over 65% in size
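CellTiter-Glo counter-screen, qHTS, 1536-well. Cells: S16(c9) Pmp22-F2sN, 500-1,000/well in DMEM + 10% FBS. Cpd 23 nL pin transfer, 24 h, 37C/5% CO2. Read: luminescence, CCD imager.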
p53null 39C kill – qHTS Screen for Compounds that Selectively Target Cancer Cells with p53 Mutations: Cytotoxicity of p53 Null Cells at the Nonpermissive Temperature; Potency, µM (titrated, usually from 46.1 µM), without a hit: top-dose activity, negative = cell killing, usual class: cytotoxic; actives 0.97% (n = 55,000); H1299 p53-null (neo) cells, 39C, ATPlite viability, 24 h;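 note: potency is the fitted concentration of half-maximal effect; 0% = DMSO only and -100% = full killing by 100 µM tamoxifen; nearly all actives have a fitted effect of over 50% in size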
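H1299 lung cancer cells, p53-null (H1299-neo) or expressing p53 A138V (H1299-p53A138V), were plated overnight at 37C, then exposed to compounds at up to 46 uM for 24 hr at 39C. Viability was read by ATP-based luminescence.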
NLuc sat counter – Biochemical NLuc saturation counterscreen for small molecule modulators of PMP22 gene expression - Nano-Glo assay; shares compounds with PMP22 txn prim; Secreted NLuc enzyme (filtered S16 cell medium), Nano-Glo luminescence; Potency, µM (series often up to 57.5 µM), without a hit: top-dose activity change, negative = inhibition, usual class: inhibitors; actives 4% (n = 690); AID 1508638, 2021; note: potency is the fitted concentration of half-maximal effect; % is set by controls: 0 for no effect and ±100 for the full control effect
NLuc Km counter – Biochemical coelenterazine-based NLuc counterscreen for small molecule modulators of PMP22 gene expression - Km assay | shares compounds with PMP22 txn prim | secreted NLuc enzyme, coelenterazine luminescence, Km conditions | Potency, µM (highest dose often 57.5 µM), for the others: at the highest dose activity change, negative = inhibition, most hits filed as inhibitors | actives 5% (n = 690) | AID 1508639, 2021; note: potency is the fitted concentration of half-maximal effect; % is set by controls: 0 for no effect and ±100 for the full control effect
FLuc ctr PMP22 – Biochemical FLuc counterscreen for small molecule modulators of PMP22 gene expression. purified P. pyralis FLuc, luminescence, 10 min. shares compounds with PMP22 txn prim. 690 tested, under 10 active. Potency, µM (doses to about 57.5 µM), without a hit: top-dose activity, negative = inhibition, actives largely listed as inhibitors; note: % of control where 0% means no effect
Target sequence (P08659 whole entry, looked up): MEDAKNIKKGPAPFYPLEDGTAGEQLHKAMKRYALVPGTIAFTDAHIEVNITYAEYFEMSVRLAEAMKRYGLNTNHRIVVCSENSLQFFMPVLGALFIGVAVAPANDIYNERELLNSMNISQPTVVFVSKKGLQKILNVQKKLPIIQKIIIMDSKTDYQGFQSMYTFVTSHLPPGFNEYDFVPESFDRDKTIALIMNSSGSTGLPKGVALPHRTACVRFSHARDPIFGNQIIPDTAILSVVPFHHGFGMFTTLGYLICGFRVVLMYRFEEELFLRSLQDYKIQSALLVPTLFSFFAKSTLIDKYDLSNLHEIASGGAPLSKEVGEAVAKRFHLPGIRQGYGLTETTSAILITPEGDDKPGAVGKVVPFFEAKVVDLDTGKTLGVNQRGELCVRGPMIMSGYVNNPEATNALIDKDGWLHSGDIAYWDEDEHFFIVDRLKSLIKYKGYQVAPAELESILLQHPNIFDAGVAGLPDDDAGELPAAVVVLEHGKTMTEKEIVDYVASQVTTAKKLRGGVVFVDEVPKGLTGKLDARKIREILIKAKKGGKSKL
S16 viab conf – Cell viability qHTS assay in S16 Pmp22-F2sN cells - Confirmatory screen | shares compounds with PMP22 txn prim | S16 Schwann cells viability, CellTiter-Glo ATP luminescence, 24 h | Potency, µM (top dose mostly 57.5 µM), for the others: at the top dose activity change, negative = viability loss, most hits filed as cytotoxic | actives 7% (n = 690); note: potency is the fitted concentration of half-maximal effect; % is set by controls: 0 for no effect and ±100 for the full control effect
PMP22 txn conf – Cell-based coincidence reporter assay to measure PMP22 gene transcription in S16 Pmp22-F2sN cells - Confirmatory screen; shares compounds with PMP22 txn prim; S16 Schwann cells Pmp22-F2sN, dual luciferase, 24 h; Potency, µM (series often up to 57.5 µM), without a hit: at the top dose activity change, negative = inhibition, usual class: inhibitors; actives 22% (n = 690); active = clear falling dose curves in both reporters; inconclusive = both reporters move, but less clearly or upward; inactive = either reporter flat; the % is the FLuc reporter signal; note: potency is the fitted concentration of half-maximal effect
* marks the source's active call; other numbers are inactive results; i = inactive; ? = inconclusive; nt = no result shown. Compounds with a hit are over-represented: about 3.1% of the library has one in this group of screens. Unless noted, calls come from the whole dose curve; as a rule, active = well fitted curve in the direction sought with a large enough effect; inconclusive = small, poorly fitted or top-dose-only effect, or another doubt; inactive = no such curve, though single readings can be large; an effect the other way counts as inactive or inconclusive.

SMILES	mTORC1 inh	p53null 32C kill	SKOV3 invasion	PMP22 txn prim	S16 F2sN tox	p53null 39C kill	NLuc sat counter	NLuc Km counter	FLuc ctr PMP22	S16 viab conf	PMP22 txn conf
Cc1ccc(Nc2cc(C(=O)NC3CCCC3)c3ccccc3n2)cc1C	-13%	-2%	-11%	2.8µM*	-8%	-15%	2%	1%	?	9%	-11%
CN1CC[C@@H](c2c(O)cc(O)c3c(=O)cc(-c4ccccc4Cl)oc23)[C@@H](O)C1	nt	nt	17%	nt	nt	nt	nt	nt	nt	nt	nt
O=C(NCCc1ccc(Cl)cc1)c1ccc(Cn2c(=O)[nH]c3ccccc3c2=O)cc1	-19%	15%	i	3.2µM*	-23%	4%	-3%	-2%	-9%	-30%	?
COc1cc(NS(=O)(=O)c2cc(Br)cc3c2N(C(=O)C2CC2)CC3)cc(OC)c1	?	7.9µM*	0%	3.6µM*	-19%	?	14µM*	?	0%	?	18µM*
CO[C@@H]1C(N(C)C(=O)c2ccccc2)C[C@H]2O[C@]1(C)n1c3ccccc3c3c4c(c5c6ccccc6n2c5c31)C(=O)NC4=O (stereo partly specified)	nt	nt	-8%	nt	nt	nt	nt	nt	nt	nt	nt
Cc1ccc(/C=C/c2onc(C)c2S(=O)(=O)N2CCC(C(=O)Nc3cccc(C#N)c3)CC2)cc1	-16%	12%	i	12µM*	18%	-4%	-2%	7%	7%	14%	-16%
CCOc1ccc(CCNc2ncnc3onc(C)c23)cc1OCC	?	2%	7%	4.7µM*	-24%	-4%	-12%	-5%	-3%	-7%	-28%
Cc1ccc(-n2c(SCc3nc(-c4ccc(Cl)cc4)no3)nnc2-c2ccncc2)cc1	-20%	13%	16%	13µM*	?	?	-18%	?	-3%	-7%	?
C=CC(=O)Nc1cc(NC(=O)c2ccc(C)c(NC(=O)c3ccno3)c2)cc(C(F)(F)F)c1	nt	nt	-11%	nt	nt	nt	nt	nt	nt	nt	nt
COc1cccc2c1C(=O)c1c(O)c3c(c(O)c1C2=O)C[C@@](O)(C(C)=O)C[C@H]3O[C@H]1C[C@H](N)[C@H](O)[C@H](C)O1	nt	nt	2%	nt	nt	nt	nt	nt	nt	nt	nt
CC(=O)Nc1cc(NC(C)=O)cc(-c2nc3ccccc3[nH]2)c1	-14%	5%	?	7.3µM*	?	31%	?	?	-16%	16%	-7%
Cc1nnc(N2CCC(C(=O)N3CCCCC3)CC2)c2nn(-c3ccccc3)c(C)c12	-8%	8%	-9%	5%	-16%	12%	nt	nt	nt	nt	nt
CC(=O)Nc1cccc(-c2nnc(SCC(=O)c3cc([N+](=O)[O-])ccc3Br)o2)c1	?	-8%	-1%	12µM*	?	?	11µM*	12µM*	?	9%	17µM*
CCS(=O)(=O)Nc1ccc2[nH]c(O)c(C(=Nc3ccc(CN4CCCCC4)cc3)c3ccccc3)c2c1	nt	nt	33%	nt	nt	nt	nt	nt	nt	nt	nt
COc1ccc(OC)c(NC(=O)c2c(NCc3ccc(C)o3)sc3c2CCCCC3)c1	?	27%	?	?	?	9%	nt	nt	nt	nt	nt
CCOC(=O)N1CCN(Cc2nc3cc([N+](=O)[O-])ccc3n2C(C)C)CC1	-17%	-5%	-11%	?	-17%	-9%	-5%	0%	3%	?	-5%
Cc1ccc(Nc2c3c(nc4ccccc24)CCC3)cc1F	-4%	10%	-22%	16µM*	-15%	?	-11%	?	5%	-27%	?
Cc1nn(Cc2ccc(Cl)cc2Cl)c(C)c1NC(=O)C1C2CCC(O2)C1C(=O)O (stereo unspecified)	nt	-6%	nt	nt	nt	0%	nt	nt	nt	nt	nt
Cc1c(C(=O)Nc2ccc(F)cc2)oc2ccc(S(=O)(=O)N3CCCCCC3)cc12	-5%	6%	-16%	15µM*	-28%	24%	-10%	-19%	1%	-8%	-35%
CCOC(=O)c1ccc(-c2ccc(/C=C(\C#N)C(=O)Nc3cccc(C)c3)o2)cc1	-7%	1%	i	?	3%	23%	?	-9%	0%	-18%	17µM*
O=C(NCc1ccccc1)c1csc(Nc2ccncn2)n1	nt	nt	20%	nt	nt	nt	nt	nt	nt	nt	nt
CC(=O)Nc1cccc(-c2nnc(SCC(=O)c3cc([N+](=O)[O-])ccc3Cl)o2)c1	?	10%	8%	14µM*	-1%	?	12µM*	7.7µM*	?	?	18µM*
